Source: PubChem
Only some compounds are listed: those with a hit (about 7.9% of all), similar ones and a draw of the others.
KB-V1 cytotox = qHTS assay for MDR1-selective chemotherapeutics: Primary screen using the drug-selected MDR subline cells KB-V1. KB-V1 MDR cells viability, CellTiter-Glo, 72 h. AID 1347076, 2019. Potency, µM (top dose mostly 46.1 µM), usual class: cytotoxic. 400,000 compounds, 3.4% hits; also: % is scaled to controls: 0 for no effect and ±100 for the full control effect; nearly all actives have a fitted effect of over 60% in size
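Potencies derive from concentration-effect curves fitted to normalized luminescence (CellTiter-Glo) of KB-V1 cells treated for 72 h at 37 degrees C in phenol-red-free DMEM containing 10% FBS.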
SW480 rereplic = A quantitative high throughput screen for small molecules that induce DNA re-replication in SW480 colon adenocarcinoma cells; SW480 DNA re-replication, Hoechst DNA content imaging, 48 h; 340,000 compounds, 1.8% hits; Potency, µM (series often up to 46.1 µM), inactives show at the top dose re-replication activation, hits mostly activators; also: % of control where 0% means no effect; nearly all actives have a fitted effect of over 55% in size
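Per well, 250 cells were exposed to pinned compound for 48 hr. Nuclear DNA was visualised with Hoechst (40 min, 37 C) and total object intensity recorded by fluorescence scanning.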
HT1080NT lethal = qHTS for induction of synthetic lethality in tumor cells producing 2HG: qHTS for the HT-1080-NT fibrosarcoma cell line | HT-1080-NT fibrosarcoma viability, CellTiter-Glo ATP luminescence, 48 h | Potency, µM (top dose mostly 46.1 µM), without a hit: at the top dose activity, negative = less viability, most hits filed as cytotoxic | 360,000 compounds, 1.6% hits | AID 686970, 2013;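 also: NT is the 2HG producing partner of a matched IDH1 knockdown line; 0% = DMSO-treated cells and -100% = media-only wells without cells; nearly all actives have a fitted effect of over 55% in size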
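HT-1080-NT fibrosarcoma cells (2HG-overproducing), 750 cells/well in RPMI with 5% FBS, dosed after 2 h and incubated 48 h at 37C. CellTiter-Glo luminescence normalized to DMSO and no-cell wells; concentration-response curves fitted and classed.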
HT1080 IDH1KD tx = qHTS for induction of synthetic lethality in tumor cells producing 2HG: qHTS for the HT-1080-IDH1KD cell line; HT-1080 IDH1 knockdown viability, ATP luminescence, 48 h; Potency, µM (titrated, usually from 46.1 µM), for the others: at the top dose activity, negative = toxicity, actives largely listed as cytotoxic; AID 686971, 2013; 360,000 compounds, 2% hits;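 also: 0% = DMSO wells and -100% = cell-free medium wells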
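In this qHTS, HT-1080 cells depleted of IDH1 are exposed for 48 h at 37 °C to compound titrations. Toxicity is scored from CellTiter-Glo luminescence, with DMSO as full viability and medium alone as none.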
MCF10A rereplic = A quantitative high throughput screen for small molecules that induce DNA re-replication in MCF 10a normal breast cells | 350,000 compounds, 2.9% hits | Potency, µM (top dose mostly 46.1 µM), inactives show at the top dose activity, positive = re-replication, actives largely listed as activators | AID 624296, 2012 | MCF 10A DNA re-replication, Hoechst nuclear intensity, 48 h; also: % of control where 0% means no effect; nearly all actives have a fitted effect of over 50% in size
KB-3-1 cytotox = qHTS assay for MDR1-selective chemotherapeutics: Primary screen using the parental adenocarcinoma cell KB-3-1 | KB-3-1 viability, CellTiter-Glo ATP luminescence, 72 h | Potency, µM (top dose mostly 46.1 µM), usual class: cytotoxic | 400,000 compounds, 1.4% hits | AID 1347075, 2019; also: % is scaled to controls: 0 for no effect and ±100 for the full control effect; nearly all actives have a fitted effect of over 60% in size
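Cells are dispensed, compounds pinned in, plates held at 37 °C for 72 h, then CellTiter-Glo is added and luminescence read after 10 minutes. Cell line: parental KB-3-1 in phenol-red-free DMEM, 10% FBS.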
Starred values were filed as active, the others as inactive; i = inactive; u = inconclusive; x = no result shown; [ ] = remark or other dose. Calls follow the shape of the dose curve; as a rule, active = well fitted curve in the direction sought with a large enough effect; inconclusive = small, poorly fitted or top-dose-only effect, or another doubt; inactive = no such curve, though single readings can be large; an effect the other way counts as inactive or inconclusive. Potency is read from the fitted curve at half-maximal effect.

SMILES	KB-V1 cytotox	SW480 rereplic	HT1080NT lethal	HT1080 IDH1KD tx	MCF10A rereplic	KB-3-1 cytotox
O=C(Nc1ccc(NC(=O)c2cccs2)cc1)c1ccc2c(c1)OCO2	i	4%	u	12µM*	0%	i
S=C(Nc1ccccc1)Nc1ccc(Cl)cn1	i	-3%	20%	-21%	-5%	i
CN(Cc1ccccc1Cl)C(=O)C1CCC(=O)N(C2CCCCCC2)C1 (stereo not given)	i	-5%	18%	4%	2%	i
CC(C)NC(=S)N1CCCN(c2ncccc2[N+](=O)[O-])CC1	i	2%	-2%	14%	10%	i
CC(=O)c1cccc(-c2ccnc3c2CC(C(=O)NCc2cccs2)O3)c1 (stereo not given)	2.3µM*	x	u	u	x	1µM*
CCN(CC)C(=O)/C(C#N)=C/c1cc(O)c(O)c([N+](=O)[O-])c1	x	17%	x	x	4%	x
CCOC(=O)c1[nH]c(C)c(C(=O)Nc2ccc(Cl)cc2)c1C	i	1%	6%	9%	-2%	i
CCCCn1cc(S(=O)(=O)c2ccc(OC)cc2)c(=O)c2cc(CC)ccc21	i	x	x	x	x	i
COc1ccc2cc(CN(CC3CCCO3)S(=O)(=O)c3ccccc3)c(=O)[nH]c2c1 (stereo not given)	21µM*	3%	-7%	-6%	0%	i
CS(=O)(=O)c1cccc(C(=O)Nc2ccc(-c3nc4ccccc4[nH]3)cc2)c1	i	15%	12µM*	12µM*	11%	u
Cc1nc2ncccn2c1-c1csc(Nc2ccccc2)n1	i	-8%	0%	-10%	11%	i
COc1cccc(/C=N/NC(=O)c2nc(-c3ccccc3)cc(-c3ccccc3)n2)c1O	u	8.2µM*	u	u	7%	u
OCCNc1nc2ccccc2nc1NCCO	i	-2%	5%	6%	2%	i
O=C(NNc1ccccc1C(F)(F)F)c1sccc1Cl	x	x	4%	2%	x	x
COc1ccc(CN2CCN(Cc3cccc(F)c3)CC2)cc1OC	i	-2%	10%	5%	6%	i
Cc1c(C(=O)NCc2ccccn2)oc2c(Cl)cccc12	8.2µM*	0%	6%	0%	12%	i
CCN(c1ccccc1)S(=O)(=O)c1ccc(OC)c(NC(=O)C2CCC2)c1	x	u	-11%	u	18µM*	x
O=C(Nc1ccc2c(c1)OCCO2)c1ccccc1Cl	i	x	-1%	3%	x	i
CCOc1ccc2nc(NCCNC(=S)NCCCN(C)C)c(C#N)cc2c1	i	16µM*	-24%	u	12µM*	i
O=C(NC(NC(=S)N1CCOCC1)C(Cl)(Cl)Cl)c1ccc(Cl)cc1 (stereo not given)	13µM*	5%	-28%	u	0%	i
Cc1cccc(-n2c(SCc3cc(=O)n4ccsc4n3)nc3ccccc32)c1	13µM*	u	-22%	-14%	8%	u
COc1ccc(C2C(C#N)=C(N)N(c3sc4c(c3C#N)CCCC4)C3=C2C(=O)CC(C)(C)C3)cc1 (stereo not given)	5.8µM*	4%	2%	-1%	20%	i
Cc1cc(OCC(=O)Nc2sc3c(c2C(N)=O)CCCC3)ccc1C(C)C	u	x	x	x	x	i
CCNC(=S)N1CCN(c2ccccn2)CC1	i	0%	20%	17%	-4%	i
Cc1cc2nnc(SCC(=O)NCc3ccco3)n2c2ccccc12	i	18µM*	u	u	u	5.8µM*
SMILES	KB-V1 cytotox	SW480 rereplic	HT1080NT lethal	HT1080 IDH1KD tx	MCF10A rereplic	KB-3-1 cytotox
CC1CCC(NC(=O)c2cc3c(s2)CCCC3)CC1 (stereo not given)	i	-249%	-14%	-6%	1%	i
CC(=O)NC1C(=O)N(CCc2ccccc2)c2ccc(Br)cc21 (stereo not given)	5.8µM*	2%	0%	-8%	27%	i
CC(C)(C)NC(=O)C1(C)CCC(=O)N1C1CCN(Cc2ccccc2)CC1 (stereo not given)	u	x	21%	8%	x	i
CCCCn1c(N)c(N(CCOC)C(=O)c2nn(CC)c(=O)c3ccccc23)c(=O)[nH]c1=O	i	1%	-5%	-10%	0%	i
COCCCNC(=O)c1cc(Cc2ccccc2)sc1N	i	x	-1%	7%	x	i
O=c1c2ccccc2nc(/C=C/c2cccc([N+](=O)[O-])c2)n1CCO	u	-3%	-17%	-10%	-31%	i
Cc1cccc2sc(N(CCN(C)C)C(=O)/C=C/c3cccs3)nc12	18µM*	u	u	u	23µM*	u
CCOc1ccc(NC(=NCc2ccc3c(c2)OCO3)SC2CC(=O)N(c3ccc(OCC)cc3)C2=O)cc1 (stereo not given)	u	16%	u	u	21µM*	i
COc1ccc(N(C)C2=NS(=O)(=O)c3ccccc32)cc1	i	2.6µM*	12µM*	23µM*	5.8µM*	u
CCOc1cc(/C=N/O)ccc1OCc1ccc([N+](=O)[O-])cc1	i	10%	-10%	-11%	13%	i
O=C(COc1ccccc1)N/N=C/c1ccc([N+](=O)[O-])o1	i	-2%	u	u	9%	15µM*
N#C/C(=C\c1ccccn1)c1ccccn1	i	15µM*	-15%	-18%	21µM*	u
COc1ccccc1N1CCc2c(C)nc3c(OC)cccc3c21	21µM*	-3%	u	u	17%	u
Cn1nc(C(F)(F)F)c(C(=O)Nc2ccc(F)cc2F)c1Sc1cccc(C(F)(F)F)c1	13µM*	-5%	0%	0%	10%	u
Cc1ccc(N(CC(=O)NC2CCCC2)C(=O)c2nsc(Cl)c2Cl)cc1	i	3%	4%	-15%	1%	i
CCOc1ccc(CCNC(=O)Nc2cccc(OC)c2)cc1OCC	i	-2%	6%	2%	-1%	i
CCc1ccc(-c2cc(C)no2)cc1S(=O)(=O)NCCCN1CCN(c2ccccc2)CC1	i	u	18µM*	u	u	u
